Assay in all cases: NCI-60 one-dose screen, 48 h (100 = growth as untreated, 0 = no growth, -100 = all killed)
Common to all, as to conditions: 10 µM unless noted

Test [1] has as its system DU-145 prostate.
Test [2] deals with K-562 leukemia.
The test system of test [3] is MALME-3M melanoma.
In test [4] the test system is MDA-MB-231 breast.
For test [5], the system named is RXF 393 renal.
Test [6] concerns SF-268 CNS.
Test [7] deals with SF-295 CNS.
For test [8], the system named is SF-539 CNS.
Test [9] deals with UACC-257 melanoma.
In test [10] the test system is M14 melanoma.

Each structure is given as a SMILES string. “And” between values parts separate entries of the source, which are not always exact repeats. Equal entries are not always repeated. Compounds without any hit were thinned out: in the full panel of roughly 83,000, 20% have a hit.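 Note: values are percent growth. 100 is the growth of untreated cells, values between 100 and 0 indicate rising inhibition; between -100 and 0 indicates cell death.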 A number with no mark means an inactive call. The source made the active and inactive calls. How the source made its calls: active means growth percent below 10; inactive means the rest.

Turning to `Nc1ncnc2c1C(c1ccc([N+](=O)[O-])cc1)c1sc3c(F)cccc3c1O2` (stereo not given), the growth in test [1] was 93.1%; in [2], 83.4%; in test [3], 104%; in test [4], 84.4%; in [5], 101%; in [6], 98.7%. For the same molecule, the growth in [7] is 106%; in [8], 96%; in [9], 121%; in [10] it was 112%.

In the case of `C=C(CNCCc1ccc(O)cc1)[C@@H]1CC[C@]2(CO)CC[C@]3(C)[C@H](CC[C@@H]4[C@@]5(C)CCC(NCCc6ccc(O)cc6)C(C)(C)[C@@H]5CC[C@]43C)[C@@H]12` (stereo not given in full), the growth is -98.6% (active) in [1]; -72.9% (active) in test [2]; -88.2% (active) in test [3]; -87.1% (active) in test [4]; -91.2% (active) in test [5]; -81.5% (active) in test [6]. Also, the growth in [7] was -92.9% (active); in test [8] it was -88.2% (active); in test [9] it was -80.5% (active); in test [10], -85.4% (active).

For `COc1cc(/C=C2\CCC/C(=C\c3cc(CN4CCCC4)c(O)c(OC)c3)C2=O)cc(CN2CCCC2)c1O`, the growth was 2.36% (active) in [1]; 11.1% in test [2]; 81.6% in test [3]; 12.5% in test [4]; 10.6% in test [5]; 35.3% in test [6]. In addition, the growth in test [7] was 62.5%; in test [8] it was 23%; in test [9], 86.6%; in test [10] it was 19.6%.

In the case of `N=C(N)c1ccc(-c2ccc(-c3ccc(F)cc3)s2)nc1`, the growth in test [1] is 81.5%; in test [2] it was 0.099% (active); in test [3], 89.5%; in test [4], 57.1%; in test [5] it was 80.1%; in test [6] it was 87.6%. The growth in [7] was 79.5%; in [8] it was 79.6%; in test [9] it was 93%; in test [10] it was 76.1%.

With `O=C(NNC(=S)Nc1ccccc1)c1ccncc1`, the growth in [1] is 115%; in test [2] it was 106%; in test [3], 108%; in test [4] it was 111%; in [5], 114%; in test [6] it was 105%. Besides, the growth in test [7] was 110%; in [8], 100%; in test [9] it was 110%; in test [10], 107%.

Turning to `C=CCOc1ccc(/C=C2\SC(=S)N(CCc3ccc(O)cc3)C2=O)cc1`, the growth in test [1] was 98.3%; in test [2] it was 62.1%; in test [3], 101%; in test [4], 90.2%; in test [5] it was 114%; in test [6] it was 91.4%. Moreover, the growth was 91.1% in test [7], 82.7% in test [8], 92.6% in [9] and 103% in test [10].

`CCOC(=O)N(O)c1ccc(/C=C/c2ccccc2)cc1`: the growth in [1] is 65.7% and 61.4%; in [2] it was 39.9% and 40.3%; in test [3], 96.6% and 117%; in [4], 67.3% and 54%; in test [5] it was 76.8% and 69.1%; in [6], 86.3% and 81.3%. Also, the growth in [7] is 41.7% and 11.4%; in test [8] it was 96.5% and 85.1%; in test [9], -40.5% (active) and -36.8% (active); in test [10], 66.7% and 58.8%.

Regarding `COC1=CC(c2ccc[nH]2)=N/C1=C\c1[nH]c(C)c(C(=O)Oc2ccccc2)c1C`, the growth in test [1] is 9.64% (active); in [2] it was 8.48% (active); in test [3], -79.6% (active); in [4], -69.2% (active); in test [5], -9.71% (active); in [6], 14.9%. In addition, the growth was -74.9% (active) in [7], -74.6% (active) in test [8], -54.9% (active) in [9] and -59.2% (active) in [10].

With `Cc1c(C(=O)OCCCCOC(=O)c2c(C)n(C)c3scc[n+]23)[n+]2ccsc2n1C`, the growth in [1] was 107%; in [2], 92%; in [3] it was 105%; in test [4], 97.9%; in test [5] it was 103%; in [6], 108%. For the same molecule, the growth is 93.2% in test [7], 105% in test [8], 96.5% in [9] and 110% in test [10].

For the molecule `CC12CCC(C(=O)CC1=O)C2(C)C` (stereo not given), the growth was 110% and 108% in test [1]; 102% and 84.9% in [2]; 105% and 87.4% in test [3]; 111% and 105% in test [4]; 106% in test [5]; 99.2% and 100% in [6]. Also, the growth in test [7] was 100%; in test [8] it was 107% and 112%; in test [9], 103% and 91.7%; in test [10], 102% and 101%.

`Cc1c(O)c(O)cc2c3c(oc12)CC(c1ccc2c(c1)OCO2)CC3=O` (stereo not given): the growth in test [1] was 97.7%; in [2], 82.1%; in test [3], 105%; in test [4] it was 76.9%; in test [5], 115%; in test [6], 83.3%. Moreover, the growth was 106% in test [7], 81.8% in [8], 94.7% in test [9] and 84% in test [10].

(Values after PubChem BioAssay (NCI).)
